The text below walks through data of PubChem BioAssay.

The inhibition is the change of the read-out against control, counted positive when it falls.

The nature of assay [1]: rapamycin-like changes in RPL19A-GFP expression – cell-based, S. cerevisiae, multiplex flow cytometry, primary screen (AID 1862; in the data active = percent of DMSO control GFP below about 86%;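 also: lower values mimic rapamycin by blocking the RPL19A rise seen in DMSO cells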). As to conditions: S. cerevisiae RPL19A-GFP strain, flow cytometry fluorescence, 3 h; at 10 µM; stronger effect = lower value. On the technique in general: A flow cytometer gives signals particle by particle.
A short description of assay [2]: TOR pathway GLN3 branch reporter MEP2-GFP changes – S. cerevisiae, multiplex flow cytometry, primary screen (AID 1867;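 active = GFP response, as percent of the DMSO control, above the screen-wide mean plus 3 SD, about 139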;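 also: median GFP channel fluorescence of barcode-gated MEP2-GFP cells measured by flow cytometry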). As to conditions: S. cerevisiae MEP2-GFP strain, 3 h, at 10 µM, stronger effect = higher value, 100% means same as DMSO wells.
Assay [3] is described as follows: TOR pathway RTG branch CIT2 reporter changes – S. cerevisiae, GFP fusion, multiplex flow cytometry, primary screen (AID 1870).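 Also: barcoded CIT2-GFP strain pooled with four other GFP strains with rapamycin as positive control; median GFP fluorescence per well over plate mean of DMSO wells so 100% = DMSO.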 As to conditions: S. cerevisiae CIT2-GFP expression, 3 h, at 10 µM, stronger effect = higher value.
A short description of assay [4]: TOR pathway LAP4-GFP level changes – S. cerevisiae, multiplex flow cytometry, primary screen (AID 1873;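 active = GFP signal, as percent of the solvent control, above the screen mean plus 3 SD, about 149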). The note with it: S. cerevisiae LAP4-GFP expression, 3 h, at 10 µM, stronger effect = higher value.
Assay [5] can be described thus: yeast AGP1-GFP level changes, GLN3 branch – cell-based, multiplex flow cytometry, S. cerevisiae, primary screen (AID 1887;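 active = GFP signal above the screen-wide mean plus 3 SD, that is over about 124.5% of the solvent control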;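 also: AGP1-GFP fusion strain of S. cerevisiae within a five-strain barcoded multiplex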). As to conditions: 3 h, at 10 µM, stronger effect = higher value.
Assay [6] in a line: reduced mouse 2C T cell binding to pMHC/ICAM-1 vesicles – MLPCN validation set, flow cytometry, LFA-1/ICAM-1 modulator project, pilot screen (AID 2523;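 active = response below a set limit, under 55% cells CD8-positive and vesicle-bound, and CD8 cells' 90th-percentile brightness under 279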;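 as to vesicle binding response: mean PE anti-B7-1 fluorescence of CD8+ cells relative to row control; 100% = QL9-loaded vesicles with DMSO vehicle in the same plate row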). The note with it: 2C mouse CD8+ T cells, at 7 µM, stronger effect = lower value; double positive events: measured here: CD8+/vesicle+ event percentage.
The target of assay [7] is Integrin beta-1 (Homo sapiens) + Integrin alpha-4 (Homo sapiens) (UniProt P13612+P05556). Description: alpha4beta1 integrin LIBS antibody binding reduction – U937 cells, HUTS-21 mAb, flow cytometry, validation set, VLA-4 allosteric modulator project, pilot screen (AID 2674;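 active = inhibition above 50%, about 3 SD of the validation set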;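 also: antibody binding induced by the VLA-4 ligand LDV present at three times its Kd; 0% = LDV ligand with antibody and no compound and 100% = antibody without LDV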). The note with it: HUTS-21 LIBS mAb binding, at 6.7 µM, stronger effect = higher value, binding induced by LDV ligand.
Sequence of Integrin beta-1 (Homo sapiens) + Integrin alpha-4 (Homo sapiens) (P05556 whole entry, looked up): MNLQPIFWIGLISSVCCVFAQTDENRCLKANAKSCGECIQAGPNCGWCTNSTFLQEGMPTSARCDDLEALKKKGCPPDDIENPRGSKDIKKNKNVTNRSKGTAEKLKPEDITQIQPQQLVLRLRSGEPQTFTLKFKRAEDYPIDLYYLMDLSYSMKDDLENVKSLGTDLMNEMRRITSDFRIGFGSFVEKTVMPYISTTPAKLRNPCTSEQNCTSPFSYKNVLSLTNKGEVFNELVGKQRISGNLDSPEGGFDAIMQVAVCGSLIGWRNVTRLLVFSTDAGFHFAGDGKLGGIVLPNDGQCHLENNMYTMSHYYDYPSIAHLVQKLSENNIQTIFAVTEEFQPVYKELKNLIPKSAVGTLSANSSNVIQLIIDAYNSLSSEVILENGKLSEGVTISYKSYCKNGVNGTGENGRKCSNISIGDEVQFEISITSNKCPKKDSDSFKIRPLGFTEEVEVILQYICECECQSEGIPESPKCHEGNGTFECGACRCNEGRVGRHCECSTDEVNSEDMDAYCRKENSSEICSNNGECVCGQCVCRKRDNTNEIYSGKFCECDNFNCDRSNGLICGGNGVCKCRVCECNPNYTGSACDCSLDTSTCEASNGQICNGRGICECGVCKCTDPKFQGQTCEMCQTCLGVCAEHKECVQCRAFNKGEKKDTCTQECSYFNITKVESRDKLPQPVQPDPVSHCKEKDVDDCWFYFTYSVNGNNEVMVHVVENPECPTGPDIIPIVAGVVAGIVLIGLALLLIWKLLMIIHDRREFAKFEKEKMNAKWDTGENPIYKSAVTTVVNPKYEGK
Sequence of Integrin beta-1 (Homo sapiens) + Integrin alpha-4 (Homo sapiens) (P13612 whole entry, looked up): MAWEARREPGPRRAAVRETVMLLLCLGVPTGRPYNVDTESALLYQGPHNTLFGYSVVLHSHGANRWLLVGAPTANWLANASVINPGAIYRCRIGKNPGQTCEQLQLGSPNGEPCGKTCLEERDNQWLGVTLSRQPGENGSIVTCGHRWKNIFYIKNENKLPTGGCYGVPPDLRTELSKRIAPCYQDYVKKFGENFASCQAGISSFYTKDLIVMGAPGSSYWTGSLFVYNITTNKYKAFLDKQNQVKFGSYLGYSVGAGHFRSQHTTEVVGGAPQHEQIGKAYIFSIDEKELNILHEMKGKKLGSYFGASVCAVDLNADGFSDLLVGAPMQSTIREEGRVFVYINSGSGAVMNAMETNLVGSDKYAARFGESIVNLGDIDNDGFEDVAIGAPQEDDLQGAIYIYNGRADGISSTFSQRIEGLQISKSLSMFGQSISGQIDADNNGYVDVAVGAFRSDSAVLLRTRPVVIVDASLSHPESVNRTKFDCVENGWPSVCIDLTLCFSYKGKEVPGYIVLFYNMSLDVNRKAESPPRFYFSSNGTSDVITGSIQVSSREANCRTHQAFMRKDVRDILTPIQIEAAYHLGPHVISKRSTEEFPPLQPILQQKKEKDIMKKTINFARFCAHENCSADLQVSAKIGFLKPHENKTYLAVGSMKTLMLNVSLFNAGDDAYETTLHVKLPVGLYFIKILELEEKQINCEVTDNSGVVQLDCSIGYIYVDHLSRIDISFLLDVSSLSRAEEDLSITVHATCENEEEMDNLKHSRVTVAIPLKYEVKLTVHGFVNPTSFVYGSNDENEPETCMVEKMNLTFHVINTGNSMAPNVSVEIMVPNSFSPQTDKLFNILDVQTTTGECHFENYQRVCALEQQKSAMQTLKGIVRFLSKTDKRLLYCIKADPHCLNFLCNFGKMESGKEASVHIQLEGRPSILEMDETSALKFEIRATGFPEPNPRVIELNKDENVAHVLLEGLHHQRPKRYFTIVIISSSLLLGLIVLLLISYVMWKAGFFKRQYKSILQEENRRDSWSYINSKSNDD

A short description of assay [8]: calorie-restriction mimetic ROS inhibitors, yeast – validation compound set, pilot screen (AID 2706;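 active = superoxide response below 65% of plate, a cut near 3 SD across the whole screen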;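 also: yeast exposed to compound for one week at 30 degrees C before staining; 100% = mean of all compound wells on the same plate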). The note with it: S. cerevisiae aging, superoxide DHE fluorescence; at 10 µM; stronger effect = lower value.
In assay [9] the target is Beta-adrenergic receptor kinase 1 (Homo sapiens) (UniProt P25098). Description: GRK2 binders displacing RNA aptamer, biochemical, validation, human GRK2, bead flow cytometry (AID 488806;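 active = aptamer binding inhibition above 30%, about 3 SD of noise from non-fluorescent compounds; inactive = inhibition at or below 30%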). As to conditions: bead-bound GRK2, FAM-aptamer displacement, at 10 µM, stronger effect = higher value.
Sequence of Beta-adrenergic receptor kinase 1 (Homo sapiens) (P25098 whole entry, looked up): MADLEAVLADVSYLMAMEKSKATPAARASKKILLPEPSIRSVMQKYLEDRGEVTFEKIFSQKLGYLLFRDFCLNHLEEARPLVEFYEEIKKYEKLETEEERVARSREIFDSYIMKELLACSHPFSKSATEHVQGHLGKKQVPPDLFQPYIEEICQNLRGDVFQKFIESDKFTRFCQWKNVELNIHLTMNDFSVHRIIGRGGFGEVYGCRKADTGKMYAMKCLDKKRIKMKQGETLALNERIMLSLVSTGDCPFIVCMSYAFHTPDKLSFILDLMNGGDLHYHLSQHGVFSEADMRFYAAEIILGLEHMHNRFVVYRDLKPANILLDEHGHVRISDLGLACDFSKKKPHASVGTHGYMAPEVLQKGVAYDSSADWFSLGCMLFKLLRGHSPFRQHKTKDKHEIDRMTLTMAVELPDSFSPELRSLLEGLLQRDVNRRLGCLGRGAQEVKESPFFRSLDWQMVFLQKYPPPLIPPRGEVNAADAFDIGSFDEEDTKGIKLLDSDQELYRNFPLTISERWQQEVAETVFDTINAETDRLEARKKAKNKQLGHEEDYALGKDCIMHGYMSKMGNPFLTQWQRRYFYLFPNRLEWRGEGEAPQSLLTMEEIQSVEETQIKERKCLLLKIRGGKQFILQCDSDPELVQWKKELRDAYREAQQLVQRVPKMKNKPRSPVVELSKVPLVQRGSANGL
In assay [10] the target is Beta-2 adrenergic receptor (Homo sapiens) (UniProt P07550). In words: agonist-induced loss of surface beta2AR – cell-based, FAP fluorogen, flow cytometry, validation set, pilot screen (AID 504459;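 active = percent response above 42, roughly 3 SD of non-fluorescent test compounds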;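 also: agonist-driven loss of surface beta2AR via internalization measured by FAP dye flow cytometry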). As to conditions: Am2.2-beta2AR cells, at 10 µM, stronger effect = higher value.
Sequence of Beta-2 adrenergic receptor (Homo sapiens) (P07550 whole entry, looked up): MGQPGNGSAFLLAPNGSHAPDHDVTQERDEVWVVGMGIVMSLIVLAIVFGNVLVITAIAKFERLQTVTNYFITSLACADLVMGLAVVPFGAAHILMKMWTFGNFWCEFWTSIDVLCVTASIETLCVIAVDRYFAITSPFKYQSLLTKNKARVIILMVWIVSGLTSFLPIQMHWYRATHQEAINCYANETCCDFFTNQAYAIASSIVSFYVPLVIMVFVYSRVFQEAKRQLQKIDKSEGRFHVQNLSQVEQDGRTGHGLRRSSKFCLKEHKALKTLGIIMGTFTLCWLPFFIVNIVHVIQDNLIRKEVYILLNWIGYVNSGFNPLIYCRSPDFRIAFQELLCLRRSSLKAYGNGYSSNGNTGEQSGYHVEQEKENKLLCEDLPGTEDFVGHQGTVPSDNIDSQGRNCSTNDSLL
For assay [11], the target named is AP-2 complex subunit beta (Homo sapiens) (UniProt P63010). In words: beta-arrestin/AP2 interaction blockers – biochemical, validation set, GST-AP2 beads, flow cytometry, pilot screen (AID 504541;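 active = inhibition above 54%, about 3 SD of non-fluorescent compounds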;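 also: AP2 carries R879A mutation and is captured from E. coli lysate; bead-bound FITC arrestin peptide fluorescence measuring arrestin peptide binding to AP2; 0% = DMSO wells and 100% = excess unlabeled arrestin peptide control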). The note with it: FITC arrestin peptide, at 10 µM, stronger effect = higher value, AP2 beta2 appendage fragment, R879A mutant.
Sequence of AP-2 complex subunit beta (Homo sapiens) (P63010 whole entry, looked up, the tested form may be a part, one chain of several): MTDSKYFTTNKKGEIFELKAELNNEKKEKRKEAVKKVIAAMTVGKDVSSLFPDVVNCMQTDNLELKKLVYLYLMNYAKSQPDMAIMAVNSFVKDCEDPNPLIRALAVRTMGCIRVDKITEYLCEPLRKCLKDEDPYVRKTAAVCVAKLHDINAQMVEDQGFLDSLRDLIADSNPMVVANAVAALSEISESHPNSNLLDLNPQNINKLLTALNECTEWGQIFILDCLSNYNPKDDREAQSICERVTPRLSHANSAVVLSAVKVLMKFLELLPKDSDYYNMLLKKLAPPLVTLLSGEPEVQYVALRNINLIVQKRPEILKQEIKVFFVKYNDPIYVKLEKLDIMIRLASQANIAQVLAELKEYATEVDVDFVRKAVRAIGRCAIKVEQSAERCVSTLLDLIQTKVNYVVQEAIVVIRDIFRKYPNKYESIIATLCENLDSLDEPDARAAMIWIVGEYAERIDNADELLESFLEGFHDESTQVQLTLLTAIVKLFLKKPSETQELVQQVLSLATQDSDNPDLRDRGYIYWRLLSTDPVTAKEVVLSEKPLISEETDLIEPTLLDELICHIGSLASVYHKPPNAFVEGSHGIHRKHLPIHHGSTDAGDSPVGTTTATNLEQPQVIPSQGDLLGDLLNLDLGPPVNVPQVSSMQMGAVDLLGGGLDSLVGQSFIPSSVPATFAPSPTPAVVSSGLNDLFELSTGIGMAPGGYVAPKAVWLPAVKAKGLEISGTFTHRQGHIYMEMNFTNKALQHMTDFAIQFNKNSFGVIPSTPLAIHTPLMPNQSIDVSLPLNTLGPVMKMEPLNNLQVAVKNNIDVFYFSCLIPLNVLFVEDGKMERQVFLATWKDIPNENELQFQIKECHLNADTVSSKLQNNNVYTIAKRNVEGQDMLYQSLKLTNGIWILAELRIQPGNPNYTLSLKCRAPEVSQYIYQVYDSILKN
Assay [12] can be described thus: cytosolic pH regulators acting via V-ATPase – S. cerevisiae, pHLuorin, HTS validation (AID 504600; in the data active = response above about 15%;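 also: plate controls were DMSO for no effect and reference compound for full effect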). As to conditions: V-ATPase proton transport, at 10 µM, stronger effect = higher value.
Assay [13] has as its system anti-desmoglein-3 scFv antibody binding to human DSG3. In words: blockers of pathogenic pemphigus antibody–desmoglein-3 binding – biochemical, validation compound set, bead-based, flow cytometry, pilot screen (AID 588368;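 active = binding below the plate cutoff, the plate median minus 3 SD, with a reading above zero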;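 also: signal is the median channel fluorescence of bead-bound GFP antibody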). As to conditions: Protein G beads, DSG3-Fc, scFv-GFP binding, at 10 µM, stronger effect = lower value.
Assay [14] in a line: Nile Red efflux blockade in pump-expressing yeast – validation compound set, multiplex, phenotypic, pilot screen (AID 588506;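 active = efflux inhibition above 0.42, the validation set average plus 4 SD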;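 also: Nile Red retained in cells so higher fluorescence means more efflux inhibition; 0 = negative control wells and 1 = enniatin B 25 µM full block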). The note with it: S. cerevisiae pump-expressing triplex, Nile Red efflux flow cytometry; at 10 µM; stronger effect = higher value; the pumps come from Candida albicans.
Assay [15] deals with ATP-binding cassette sub-family B member 6 (Homo sapiens) (UniProt Q9NP58). In words: blockers of ABCB6-driven porphyrin uptake – K562-ABCB6 cells, flow cytometry, validation set, pilot screen (AID 588550;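 active = inhibition above the screen-wide mean plus 3 SD, about 51%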;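 also: 0% = DMSO wells and 100% = benzethonium chloride 70 µM positive control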). The note with it: K562-ABCB6 porphyrin accumulation, 1 h, at 10 µM, stronger effect = higher value.
Sequence of ATP-binding cassette sub-family B member 6 (Homo sapiens) (Q9NP58 whole entry, looked up): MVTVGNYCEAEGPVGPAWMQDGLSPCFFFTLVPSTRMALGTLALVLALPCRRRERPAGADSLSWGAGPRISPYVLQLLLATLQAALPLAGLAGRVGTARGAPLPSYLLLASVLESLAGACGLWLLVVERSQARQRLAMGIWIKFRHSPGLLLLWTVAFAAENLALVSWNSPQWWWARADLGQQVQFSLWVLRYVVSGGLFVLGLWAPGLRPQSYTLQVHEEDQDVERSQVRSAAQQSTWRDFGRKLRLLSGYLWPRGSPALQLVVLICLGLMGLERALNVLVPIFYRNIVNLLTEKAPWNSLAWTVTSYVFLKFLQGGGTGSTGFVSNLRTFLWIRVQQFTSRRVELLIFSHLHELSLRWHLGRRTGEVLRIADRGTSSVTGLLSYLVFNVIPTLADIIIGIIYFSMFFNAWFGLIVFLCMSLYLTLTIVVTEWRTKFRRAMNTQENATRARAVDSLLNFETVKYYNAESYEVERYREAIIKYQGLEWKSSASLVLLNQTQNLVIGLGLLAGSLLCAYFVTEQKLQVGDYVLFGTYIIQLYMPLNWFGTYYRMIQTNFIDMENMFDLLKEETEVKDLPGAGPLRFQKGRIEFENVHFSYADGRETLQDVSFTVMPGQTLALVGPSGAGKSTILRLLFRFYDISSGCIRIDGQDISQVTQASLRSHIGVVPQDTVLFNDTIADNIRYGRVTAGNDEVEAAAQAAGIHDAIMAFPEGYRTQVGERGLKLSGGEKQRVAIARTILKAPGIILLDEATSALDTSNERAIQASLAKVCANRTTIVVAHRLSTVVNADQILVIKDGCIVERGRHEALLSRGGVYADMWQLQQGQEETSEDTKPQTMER
A short description of assay [16]: AML differentiation inducers, ER-HoxA9 marrow cells – cell-based, GFP/MAC1 double positive, flow cytometry, validation set, primary screen (AID 588685;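 active = differentiation response of at least 50%, scaled between solvent and reference control, from cells with both markers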;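 also: compound exposure lasts four days before antibody staining and flow analysis; 0% = DMSO wells and 100% = 5 µM fulvestrant positive control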). The note with it: stronger effect = higher value, normalized: vehicle 0, fulvestrant 100.

SMILES strings stand for the structures. Records with an inconclusive call do not appear. Active and inactive are the calls of the source.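 The calls were made as follows, unless noted: active = percent response above a set limit, the screen-wide mean plus 3 SD (cut at about 130% in these data); inactive = the rest.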

As to `CC(C)Oc1cccc(C(=O)N2CCCC2)c1`, the percent of DMSO control GFP in [1] was 102% (inactive). In addition, the GFP response vs DMSO was 106% (inactive) in [2] and 99.9% (inactive) in assay [4]. Moreover, the percent response of DMSO control in assay [3] is 94.2% (inactive). Moreover, the GFP response, % of DMSO in [5] is 100% (inactive). This compound yielded a double positive events in assay [6] of 64.7%. Also, the vesicle binding response in assay [6] was 221% (inactive). In addition, the inhibition was -4.6% (inactive) in assay [7], -4.57% (inactive) in assay [11] and -4% (inactive) in assay [15]. Further, the superoxide response (% of plate) in assay [8] was 101% (inactive). Further, in assay [9], the aptamer binding inhibition was 0% (inactive). The response in assay [10] is -9.83% (inactive); in [12], 1.82% (inactive). Further, the binding (% of control) in assay [13] was 93.2% (inactive). The efflux inhibition (fraction of control) in assay [14] was 0.14 (inactive). For the same compound, in assay [16], the differentiation response was 9.04% (inactive).

With `C=C(C)Cn1c(NCCOC)nc2c1c(=O)[nH]c(=O)n2C`, the percent of DMSO control GFP in assay [1] was 103% (inactive). Further, the GFP response vs DMSO in [2] is 112% (inactive); in assay [4] it was 96.6% (inactive). Moreover, the percent response of DMSO control in assay [3] was 104% (inactive). The GFP response, % of DMSO in assay [5] is 98.8% (inactive). The same compound came in with a double positive events in assay [6] of 64.5%. In assay [6], the vesicle binding response is 327% (inactive). For the same compound, the inhibition in assay [7] is -5.64% (inactive); in [11], -1.55% (inactive); in assay [15] it was -4% (inactive). Also, the superoxide response (% of plate) in [8] was 98.4% (inactive). Besides, the aptamer binding inhibition in assay [9] was 3% (inactive). The response is 3.03% (inactive) in [10] and -1.65% (inactive) in assay [12]. In assay [13], the binding (% of control) is 99.8% (inactive). In assay [14], the efflux inhibition (fraction of control) was -0.07 (inactive). Also, the differentiation response in assay [16] is 0.24% (inactive).

In the case of `CCOC(=O)C1C2C=CC3(CN(c4ccc(Cl)c(F)c4)C(=O)C13)O2` (stereo not given), the percent of DMSO control GFP in assay [1] was 100% (inactive). For the same compound, the GFP response vs DMSO in assay [2] was 99.3% (inactive); in assay [4], 96.6% (inactive). For the same compound, in assay [3], the percent response of DMSO control is 95.4% (inactive). Further, the GFP response, % of DMSO in [5] is 94.6% (inactive). This compound came in with a double positive events in assay [6] of 58.3%. Further, the vesicle binding response in [6] was 171% (inactive). The inhibition in assay [7] was -9.79% (inactive); in assay [11], 36.1% (inactive); in [15], 2% (inactive). The superoxide response (% of plate) in [8] was 105% (inactive). Further, in [9], the aptamer binding inhibition is 1% (inactive). For the same compound, the response in [10] was 1.75% (inactive); in assay [12] it was -0.79% (inactive). In assay [13], the binding (% of control) was 100% (inactive). For the same compound, the efflux inhibition (fraction of control) in [14] was 0.33 (inactive). For the same compound, the differentiation response in assay [16] is 12% (inactive).

Take `COC(=O)c1[nH]c(=O)c2ccccc2c1O`: the percent of DMSO control GFP in assay [1] was 101% (inactive). The GFP response vs DMSO in assay [2] was 95.2% (inactive); in [4], 110% (inactive). Further, the percent response of DMSO control in assay [3] was 101% (inactive). The GFP response, % of DMSO in assay [5] was 100% (inactive). Besides, the double positive events in assay [6] is 62.3%. Besides, the vesicle binding response in assay [6] is 159% (inactive). The values for the inhibition in [7], in [11] and in assay [15] were 0.94% (inactive), -7.21% (inactive) and 109% (active), respectively. For the same compound, in assay [8], the superoxide response (% of plate) was 104% (inactive). In [9], the aptamer binding inhibition is 1% (inactive). Moreover, the response is -13.2% (inactive) in assay [10] and 2.12% (inactive) in [12]. In addition, the binding (% of control) in assay [13] is 101% (inactive). The efflux inhibition (fraction of control) in [14] is 0.01 (inactive). Further, the differentiation response in assay [16] is 18.4% (inactive).

On to `Cn1cc(/C=C/C(=O)c2ccccc2)c2ccccc21`, for which the percent of DMSO control GFP in assay [1] is 98% (inactive). In addition, the GFP response vs DMSO in assay [2] was 107% (inactive); in [4], 133% (inactive). Moreover, the percent response of DMSO control in assay [3] is 87.2% (inactive). In addition, the GFP response, % of DMSO in assay [5] was 89.7% (inactive). The double positive events in [6] amounted to 58.1%. The vesicle binding response in [6] is 230% (inactive). The values for the inhibition in assay [7], in assay [11] and in [15] were -1.79% (inactive), 4.67% (inactive) and 4% (inactive), respectively. Moreover, the superoxide response (% of plate) in assay [8] is 102% (inactive). The aptamer binding inhibition in [9] is 1% (inactive). Moreover, the response in [10] was 32.6% (inactive); in assay [12], -2% (inactive). Besides, the binding (% of control) in assay [13] was 101% (inactive). For the same compound, the efflux inhibition (fraction of control) in [14] was -0.1 (inactive). Also, in assay [16], the differentiation response was -10.4% (inactive).
